Screens (PubChem)
Shown are actives, neighbours in structure and some others; about 5% of the full set was active somewhere.
SENP8 block-1 – human SENP8 protease inhibitors, primary screen, biochemical, fluorescence, Nedd8 protein substrate, uHTS; Sentrin-specific protease 8 (Homo sapiens), Q96LD8; recombinant SENP8; inhibition, % at 20 µM; 360,000 tested, 0.64% active; in the data active means inhibition mostly above about 40%, no sharp cut-off; inactive means mostly below about 27%
EBI2 antag – EBI2 receptor antagonists, beta-arrestin recruitment, primary screen, cell-based, luminescence, 7a,25-OHC stimulation, uHTS; 7a,25-OHC stimulated; inhibition, % at 5 µM; 360,000 tested, 0.81% active; in the data active means inhibition above about 38%;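 further: enzyme fragment complementation signal reports receptor beta-arrestin coupling in cells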
SENP6 block – SENP6 protease inhibitors, primary screen, biochemical, luminescence, uHTS. Sentrin-specific protease 6 (Homo sapiens), Q9GZR1. Recombinant SENP6 catalytic domain, aminoluciferin luminescence. inhibition, % at 10 µM. 330,000 tested, 1.8% active. AID 2599, 2010;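 active means inhibition above about 50% at the single tested dose, limit read from the data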
Target sequence (Q9GZR1 628-1112 limits assumed): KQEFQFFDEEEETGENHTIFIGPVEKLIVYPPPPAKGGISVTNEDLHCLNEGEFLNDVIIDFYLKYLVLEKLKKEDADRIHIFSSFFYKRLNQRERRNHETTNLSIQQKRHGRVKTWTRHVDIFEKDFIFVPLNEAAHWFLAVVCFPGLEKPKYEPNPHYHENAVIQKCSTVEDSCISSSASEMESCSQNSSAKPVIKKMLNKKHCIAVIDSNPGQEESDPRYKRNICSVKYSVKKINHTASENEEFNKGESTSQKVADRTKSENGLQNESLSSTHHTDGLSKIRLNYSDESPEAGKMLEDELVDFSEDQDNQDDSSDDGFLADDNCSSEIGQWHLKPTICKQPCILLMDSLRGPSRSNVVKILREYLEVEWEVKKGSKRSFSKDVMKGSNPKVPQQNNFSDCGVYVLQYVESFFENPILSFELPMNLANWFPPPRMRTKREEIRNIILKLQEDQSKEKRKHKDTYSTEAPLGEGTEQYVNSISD
SENP7 block – SENP7 protease inhibitors, primary screen, biochemical, luminescence, uHTS; Sentrin-specific protease 7 (Homo sapiens), Q9BQF6; recombinant SENP7, Z-RLRGG-aminoluciferin luminescence, 40 min; inhibition, % at 5 µM; 330,000 tested, 1.5% active;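 active means inhibition above about 50% at the single test dose, limit read from the data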
AHR act – AHR activators, primary screen, cell-based, luminescence, luciferase reporter, human; 320,000 tested, 2.5% active; AHR-responsive luciferase reporter cells; Aryl hydrocarbon receptor (Homo sapiens), P35869; activation, % at 5 µM; in the data active means activation above about 47%
SENP8 block-2 – SENP8 protease inhibitors, primary screen, biochemical, luminescence | purified SENP8, Z-RLRGG-aminoluciferin cleavage | inhibition, % at 10 µM | 330,000 tested, 1.2% active | AID 2540, 2010; in the data active means inhibition above about 50%
EBI2 conf – EBI2 antagonist hit retest, beta-arrestin, confirmation, cell-based, single concentration, luminescence, 7a,25-OHC stimulation. shares compounds with EBI2 antag. 7a,25-OHC antagonism. inhibition, % at 5 µM. 2,400 tested, 29% active. AID 651997, 2013;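 active means inhibition of at least 50%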
EBI2 agonist – EBI2 agonist activity of antagonist hits, confirmation, counter-screen for EBI2 antagonist project, cell-based, single concentration, agonist mode, luminescence; 2,400 tested, under 10 active; shares compounds with EBI2 antag; activation, % at 5 µM; EBI2-expressing cells, 60 min; 0% vehicle, 100% 7α,25-dihydroxycholesterol control;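 active means activation of at least 50%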
bGal counter – E. coli beta-galactosidase enzyme inhibition, confirmation, counter-screen for EBI2 antagonist project, biochemical, luminescence, single concentration; shares compounds with EBI2 antag; purified beta-galactosidase, luminescent Galacton Star, 15 min; inhibition, % at 5 µM; 2,400 tested, 1% active; AID 652176, 2013;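 active means replicate-average signal at least 3 plate SD below neutral wells, shown as high inhibition, flagging enzyme-inhibiting false positives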;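 further: higher means stronger loss of beta-gal luminescence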
Of the large screens only hits and unclear results are named; the others gave an inactive call (follow-up assays come after a bar, where shown).

COc1ccc(OCCSc2nc(N)cc(=O)[nH]2)cc1	none
COc1cccc2c1OC1(N3CCOCC3)CCCCC1C2C[N+](=O)[O-] (stereo unspecified)	none (no result: SENP6 block, SENP7 block, AHR act, SENP8 block-2)
CN1C(=O)C(O)(CC(=O)c2ccccn2)c2cc(Br)ccc21 (stereo unspecified)	EBI2 antag 36 | EBI2 conf inactive | EBI2 agonist inactive | bGal counter inactive
Cn1c(/N=C/c2ccc3c(c2)OCO3)nc2ccccc21	none
CSCc1ccc(C(=O)NCc2ccc(C)cc2)cc1	EBI2 antag 64 | EBI2 conf inactive | EBI2 agonist inactive | bGal counter inactive
CCc1ccc(OCCNC(=O)c2ccc(S(=O)(=O)N(C)C)cc2)cc1	EBI2 antag 64 | EBI2 conf inactive | EBI2 agonist inactive | bGal counter inactive
O=C(Nc1ccc(OC(F)(F)F)cc1)c1cnccn1	none
O=C(CCCc1nc2ccccc2s1)NC(c1ccccc1)c1ccccc1	EBI2 antag 77 | EBI2 conf inactive | EBI2 agonist inactive | bGal counter inactive
O=C(NCc1ccc2c(c1)OCO2)c1cc([N+](=O)[O-])ccc1N1CCCCC1	EBI2 antag 83 | EBI2 conf 62 | EBI2 agonist inactive | bGal counter inactive
COc1ccc(-c2cc(C(=O)NC(Cc3cc4ccccc4[nH]3)C(=O)O)c(C)o2)cc1OC (stereo unspecified)	none
O=c1[nH]nc(CNc2ccc(OC(F)(F)F)cc2)c2ccccc12	EBI2 antag 52 | EBI2 conf inactive | EBI2 agonist inactive | bGal counter inactive
COc1cccc(-c2nc(CS(=O)CC(=O)NC3CCCCC3)c(C)o2)c1 (stereo unspecified)	none
COc1ccc(CN2CNc3c(c(=O)n(C)c(=O)n3C)C2)cc1	none
S=C1NCCOCCOCCNC(=S)N2CCOCCOCCN1CCOCCOCC2	none
CC(C)(C)c1ccc(C(=O)N2CCN(C(=O)c3ccco3)CC2)cc1	none
CN(C)c1ccc(/C=N/NC(N)=S)cc1[N+](=O)[O-]	none
Cc1cc(N2CCN(c3nc(-c4ccccc4)cs3)CC2)c2ccccc2n1	EBI2 antag 55 | EBI2 conf inactive | EBI2 agonist inactive | bGal counter inactive
CCOC(=O)N1CCN(C(=O)c2cc3sccc3n2C)CC1	none
CCSc1nsc(NC(=O)Nc2ccccc2Cl)n1	none (no result: SENP6 block, SENP7 block, AHR act, SENP8 block-2)
COc1ccc(N(CC(=O)Nc2ccc3c(c2)OCO3)S(=O)(=O)c2ccccc2)cc1	none
O=[N+]([O-])c1ccc2c(c1Nc1ccccc1Cl)=NC1(CCCCC1)N=2	EBI2 antag 63 | EBI2 conf inactive | EBI2 agonist inactive | bGal counter inactive
CS(=O)(=O)c1ccc(C(=O)OCC(=O)N2CCN(CCC3CCCCC3)CC2)cc1[N+](=O)[O-]	EBI2 antag 48 (no result: SENP6 block, SENP7 block, AHR act, SENP8 block-2) | EBI2 conf 54 | EBI2 agonist inactive | bGal counter inactive
CN(C)S(=O)(=O)c1ccc(N2CCCC2)c(C(=O)Nc2ccc(F)cc2F)c1	none
CC(=O)c1ccc(S(=O)(=O)NCCCC(=O)N(C)Cc2ccc3c(c2)OCO3)cc1	none
CC1C(=O)N(Cc2cn(CCC3OCCCO3)nn2)CCS(=O)(=O)N1Cc1ccc(-c2ccc(F)nc2)cc1 (stereo unspecified)	none (no result: SENP6 block, SENP7 block, AHR act, SENP8 block-2)
Cc1ccc(OCCNC(=O)CCNS(=O)(=O)c2ccc3ccccc3c2)cc1	EBI2 antag 47 | EBI2 conf inactive | EBI2 agonist inactive | bGal counter inactive
COc1ccc(N2CCN(C(=O)c3cc(=O)c4cc(Cl)ccc4o3)CC2)cc1	EBI2 antag 96 | EBI2 conf 93 | EBI2 agonist inactive | bGal counter inactive
CN(CCOc1ccc(Cl)cc1)C(=O)C1CCN(C(=O)c2ccc(Cl)cc2)CC1	EBI2 antag 74 | EBI2 conf inactive | EBI2 agonist inactive | bGal counter inactive
CN1CCN(C(=O)c2cc(=O)c3cc(Cl)ccc3o2)CC1	none
COc1cc(/C=N/O)ccc1Oc1cnccn1	none
C/C(=N\NC(=O)c1cc2ccccc2cc1O)c1ccccn1	EBI2 antag 50, SENP6 block 95, SENP7 block 72, SENP8 block-2 89 | EBI2 conf 76 | EBI2 agonist inactive | bGal counter inactive
CNC(=S)N1N=C(c2ccc(Br)cc2)CC1c1ccc(OC)cc1 (stereo unspecified)	EBI2 antag 88 | EBI2 conf 87 | EBI2 agonist inactive | bGal counter inactive
COc1ccc(S(=O)(=O)N/N=C(/C)c2cccc(NC(=O)c3ccccc3Cl)c2)cc1	none
Cc1ccc(NC(=O)c2ccc(NS(=O)(=O)c3c(C)noc3C)cc2)cc1C	EBI2 antag 48.4 | EBI2 conf inactive | EBI2 agonist inactive | bGal counter inactive
CN(CC(=O)Nc1ccc(Cl)c(C(F)(F)F)c1)C(=O)C1CCN(C(=O)c2ccc(Cl)cc2)CC1	EBI2 antag 56 (no result: SENP6 block, SENP7 block, AHR act, SENP8 block-2) | EBI2 conf inactive | EBI2 agonist inactive | bGal counter inactive
CCOc1ccc(CNc2ccc3c(c2)ncn3C)cc1	none
COc1ccc(Nc2cc(C)nc(N3CCN(C(=O)c4ccc5c(c4)OCO5)CC3)n2)cc1	none
CCn1c(SCC(=O)NCc2ccccc2)nnc1C(CO)NC(=O)c1ccccc1 (stereo unspecified)	none
COc1cc2nc(CN3CCN(S(=O)(=O)c4ccccc4C(F)(F)F)CC3)[nH]c(=O)c2cc1OC	EBI2 antag 64 | EBI2 conf inactive | EBI2 agonist inactive | bGal counter inactive
CSc1ccc(/C=N/NC(=O)CN2CCN(Cc3ccccc3Cl)CC2)cc1	EBI2 antag 61 | EBI2 conf inactive | EBI2 agonist inactive | bGal counter inactive
Cn1cc(S(=O)(=O)N2CCc3ccccc32)cc1C(=O)Nc1ccc(Cl)cc1	EBI2 antag 46 | EBI2 conf inactive | EBI2 agonist inactive | bGal counter inactive
CCCC1NC(=O)c2cc3ccccc3cc2-n2c1nc1cc(Cl)ccc1c2=O (stereo unspecified)	EBI2 antag 53 (no result: SENP6 block, SENP7 block, AHR act, SENP8 block-2) | EBI2 conf 51 | EBI2 agonist inactive | bGal counter inactive
COc1cccc(C(=O)Nc2ccccc2N2CCCC2)c1	none
